# Most compounds without a hit are left out; they make up all but 11% or so of the library.
# Pf growth 96h: inhibits malaria parasite growth, 96 h | P. falciparum luciferase reporter growth, 96 h | Potency, µM (highest dose often 28.7 µM), without a hit: at the highest dose activity change, negative = inhibition, usual class: inhibitors | hit rate 6.9% among 320,000
#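 Erythrocytes infected with luciferase-expressing P. falciparum were dispensed at 2% hematocrit and 0.05% parasitemia (final), then incubated with compounds 96 hours at 37 C in 5% CO2. Luminescence after detection reagent addition reported growth.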
# HCV inhibitor: HCV inhibition | Huh7.5.1 HCVcc-Cre infection, luciferase reporter, 44 h | Potency, µM (doses to about 41.8 µM), inactives show at the top dose activity change, negative = inhibition, usual class: inhibitors | hit rate 3.4% among 340,000 | AID 651820
#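 Whole-lifecycle infectious HCVcc-Cre system; cells 1,000/well, compound then virus (~0.5 moi) added 4 h after plating, 44 h culture. Luciferase read 15 sec following 15 min substrate incubation, room temp.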
# Pf growth 48h: P. falciparum growth inhibition at 48 hours (one generation); P. falciparum luciferase growth in erythrocytes, 48 h; Potency, µM (highest dose often 28.7 µM), without a hit: top-dose activity change, negative = inhibition, most hits filed as inhibitors; hit rate 5.9% among 310,000
#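 Luciferase-expressing P. falciparum in infected erythrocytes (2% hematocrit, 0.1% parasitemia final) in RPMI 1640/0.5% Albumax were exposed to compound for 48 hours at 37 C, 5% CO2; growth read as luminescence.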
# AMA1-RON2 inh: disrupts binding of P. falciparum AMA1 to RON2 | AlphaScreen AMA1-biotinylated RON2 peptide binding | Potency, µM (doses to about 58.2 µM), without a hit: top-dose activity change, negative = inhibition, actives largely listed as inhibitors | hit rate 0.2% among 360,000 | AID 720542;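 note: 0% = vehicle wells and -100% = peptide control; nearly all actives have a fitted effect of over 45% in size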
#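 AMA1 (3D7) with his tag at 25 nM final met compounds first, then biotinylated RON2 peptide at 25 nM; detection used donor plus acceptor beads, 10 µg/mL apiece, read by AlphaScreen after 30 min at room temperature.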
# * marks the source's active call; other numbers are inactive results; i = inactive; ? = inconclusive; / = not tested or not shown; [ ] = remark or other dose. Calls come from the whole dose curve; as a rule, active = well fitted curve in the direction sought with a large enough effect; inconclusive = small, poorly fitted or top-dose-only effect, or another doubt; inactive = no such curve, though single readings can be large; an effect the other way counts as inactive or inconclusive. Unless noted, % is set by controls: 0 for no effect and ±100 for the full control effect; potency is the fitted concentration of half-maximal effect.
SMILES,Pf growth 96h,HCV inhibitor,Pf growth 48h,AMA1-RON2 inh
O=c1cc2c(=O)oc3cc(O)c(O)oc3c2c(O)c1O,8.3µM*,11%,5.2µM*,10µM*
COC(=O)c1cc(C(=O)c2ccc(Cl)cc2Cl)cn1C,5.2µM*,-7%,4.7µM*,7%
O=C(Cn1cnnn1)NC1CCCN(Cc2ccccc2F)C1 (stereo not given),5.2µM*,0%,15%,1%
Cc1cccc(OCc2nnc(SCC(=O)O)n2-c2ccccc2)c1,2%,10%,2%,14%
COc1ccc(C2Nc3ccccc3C(=O)N2c2ccc(C)cc2)cc1Cn1cc([N+](=O)[O-])cn1 (stereo not given),-73%,-26%,?,-7%
O=C(Nc1nc(-c2ccccn2)cs1)c1ccc(Cl)s1,0.37µM*,?,/,100%
Cc1cc(SCC(=O)NCC2CCCO2)nc2ccccc12 (stereo not given),1%,6%,3%,-20%
CCOc1ccc(NC(=O)CC2C(=O)N(c3ccccc3)C(=O)N2Cc2ccco2)cc1 (stereo not given),-65%,-27%,8%,-5%
CC(=O)Cn1c(N2CCC(Cc3ccccc3)CC2)nc2c1c(=O)[nH]c(=O)n2C,?,-1%,2%,-8%
Cc1ccc(C)n1-c1sc2c(c1C#N)CCC(C)C2 (stereo not given),6.6µM*,-2%,/,2%
CCCC(=O)C1=C(O)C(C(=O)OC)C(C)(C)CC1=NC(C)(C)C (stereo not given),/,?,?,0%
O=C(CCc1ccccc1)Nc1cc(C(=O)O)cc(C(=O)O)c1,1.5µM*,7%,24%,-1%
Cc1cc(C)cc(-n2c(N)c(C(=O)Nc3c(C)n(C)n(-c4ccccc4)c3=O)c3nc4ccccc4nc32)c1,2.9µM*,?,12%,-7%
Cc1cc2c(C)nc3ccccc3c2o1,3%,11µM*,35%,2%
Cc1ccc2c(Cl)c(C(=O)NCC3CCCO3)sc2c1 (stereo not given),93%,2.2µM*,314%,23%
CC(=O)N1CCN(C(=O)c2ccc3oc(CCCc4ccccc4)nc3c2)CC1,13µM*,14%,0%,1%
CCCS(=O)(=O)NC(=O)C1(C)CCN(C(=O)c2cccc(C(F)(F)F)c2)C1 (stereo not given),/,/,/,1%
COc1ccc2[nH]c(C(=O)N3CCC(n4nccc4NC(=O)C4CC4)CC3)c(C)c2c1,-17%,2%,?,9%
O=C(COC(=O)c1ccccc1N1C(=O)C2C3CCC(C3)C2C1=O)c1ccccc1 (stereo not given),2.3µM*,4%,16%,-2%
Cc1nnc2sc(-c3ccc(N(C)C)cc3)nn2c1=O,10µM*,4%,28%,3%
O=C(NCCCO)c1ccc2nc(-c3ccco3)c(-c3ccco3)nc2c1,54%,-12%,8%,?
Cc1ccc(-c2nc(NCc3ccc(F)cc3)n(S(C)(=O)=O)n2)cc1,15%,?,15%,-4%
Cc1ccc(S(=O)(=O)N2CCN(C(=O)c3ccccn3)CC2)cc1,20%,2%,-7%,-9%
COc1ccccc1NC(=O)c1ccccc1Nc1ccccc1,?,-33%,5.2µM*,-5%
Cc1cc(/C=N/n2cnnc2)c(C)n1-c1ccc(OCc2ccc(Cl)cc2Cl)cc1,?,5.6µM*,/,-24%
SMILES,Pf growth 96h,HCV inhibitor,Pf growth 48h,AMA1-RON2 inh
C=CCOc1ccc(/C=C2/C(=N)N3N=C(CC(=O)N4CCCC4)SC3=NC2=O)cc1OC,24%,15%,13%,35%
CCCC(=O)N1CCC1(C)C(=O)NS(=O)(=O)c1cccc(Cl)c1 (stereo not given),/,/,/,-4%
COc1cccc(C(=O)N2CCN(Cc3ccccc3C(F)(F)F)CC2)c1,1.5µM*,17%,-1%,?
O=C(N/N=C/c1ccc(O)cc1)c1cccc(C(F)(F)F)c1,12%,5%,20%,58%
COc1ccc(C2CC(c3ccccc3)n3nnnc3N2)cc1 (stereo not given),-33%,6%,/,-24%
CC1(C)C(N(O)C(=O)Nc2ccc(Cl)cc2)N(c2ccc(Cl)cc2)C(=O)N1CC(=O)NN (stereo not given),10µM*,?,/,48%
C#CCCC(=O)c1ccccc1/C=[N+](\[O-])c1ccccc1,?,-5%,1.2µM*,5%
Cc1[nH]nc(-c2cccnc2)c1N=NN(C)C,/,?,/,13%
Cc1nc2ccc(NS(=O)(=O)c3ccc4c(c3)OCCO4)cc2s1,/,3.2µM*,-17%,3%
O=C(Nc1nccs1)c1ccccc1Br,?,-3%,50%,-3%
O=C(Nc1ccc2oc(-c3ccncc3)nc2c1)c1ccc2c(c1)OCO2,4%,-18%,3%,-2%
Cc1cc2c3c(c1C)C1(C(=O)N3C(C)(C)CC2C)C(C#N)=C(N)Oc2cc(O)ccc21 (stereo not given),10µM*,-7%,/,-7%
CC(=O)c1ccc(NC(=O)C2(c3ccccc3)CCOCC2)cc1,101%,11%,58%,-6%
COc1ccc(NC(=S)N2CCN(C(=O)c3ccco3)CC2)cc1,0.47µM*,5%,41%,9%
COc1ccc(C2=Nc3ccccc3N(C(=O)c3ccncc3)C2C(=O)NC(C)C)cc1 (stereo not given),/,/,/,7%
Cc1ccc(NC(=S)NC(NC(=O)c2ccco2)C(Cl)(Cl)Cl)cc1 (stereo not given),/,?,4.7µM*,-7%
O=C(Nc1c(C(=O)c2ccccc2)oc2ccccc12)c1cc(-c2ccccc2O)n[nH]1,0.66µM*,-20%,1.5µM*,23%[2.32 µM]
CCc1nc2sc3ccccc3c(=O)c2c(=O)n1Cc1ccco1,?,14%,-24%,-19%
O=C(O)c1ccccc1C(=O)OCCCCOC(=O)c1ccccc1C(=O)O,15µM*,-1%,-5%,-8%
Cc1cc2oc(C(=O)Nc3ccc(S(=O)(=O)Nc4nccs4)cc3)cc(=O)c2cc1Cl,13µM*,6%,17%,-7%
CCOC(=O)[C@]12CCC=C1N(Cc1cccc3ccccc13)C(=O)[C@H](CC(=O)NCC1CCCCC1)C2,/,/,/,-3%
CC(CC(=O)NCc1ccc(Cl)cc1)S(=O)(=O)c1ccc2c(c1)NC(=O)CO2 (stereo not given),?,1%,18%,-7%
COc1cc(CCC(=O)Nc2ccc(Cl)c(C(F)(F)F)c2)cc(OC)c1OC,?,?,?,10%
CCOC(=O)c1nn(-c2ccccc2)c(=O)c(C#N)c1C,15µM*,20%,/,18%
COc1ccc2nc3oc(C(=O)NC4CCN(Cc5ccccc5)CC4)cc3cc2c1,46%,?,?,-11%
O=C(COc1ccccc1)Nc1cccc(-c2cn3cccnc3n2)c1,6.6µM*,-28%,9.3µM*,-11%

# Bioassay records deposited in PubChem by National Center for Advancing Translational Sciences (NCATS).
